# Rows were chosen to be rich in hits. Some 1% of all compounds tested hit in one or more screens of this group.
# TrxR1 substrate: substrates of rat thioredoxin reductase 1. O89049. purified TrxR1 substrate turnover, NADPH consumption readout. Potency, µM (series often up to 114 µM). hit rate 0.01% among 390,000. AID 588456; further: nearly all actives have a fitted effect of over 50% in size
#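 Rat TrxR1, dispensed at 90 nM, was prereduced with 400 uM NADPH (final) for 5 min at ~22 deg C, then incubated with compound 15 min before 400 uM selenite. A first-read NADPH fluorescence drop versus no-compound background flagged substrates.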
# GALK inhibitor: inhibitors of human galactokinase; Purified GALK, Kinase-Glo residual ATP luminescence; Potency, µM (highest dose often 57.5 µM), hits mostly inhibitors; hit rate 0.007% among 270,000; AID 1868
#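 Compounds were pin-transferred into ATP buffer (35 uM final), then GALK plus galactose (5 nM, 100 uM final) was added. After 1 h at room temperature, Kinase-Glo Plus was added and luminescence read after 10 min.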
# RGS4 inh: inhibitors of human regulator of G protein signaling 4; hit rate 0.039% among 390,000; P49798; Potency, µM (doses to about 114 µM), usual class: inhibitors; Transcreener GDP fluorescence polarization, RGS4-accelerated GTP hydrolysis; further: nearly all actives have a fitted effect of over 75% in size
# Target sequence (P49798 whole entry, looked up): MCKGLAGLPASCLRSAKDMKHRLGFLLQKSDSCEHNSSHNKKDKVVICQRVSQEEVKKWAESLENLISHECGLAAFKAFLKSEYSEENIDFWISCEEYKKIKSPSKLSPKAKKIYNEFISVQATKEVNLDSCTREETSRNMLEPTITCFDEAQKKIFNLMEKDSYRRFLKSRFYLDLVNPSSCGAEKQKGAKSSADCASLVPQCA
#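 MLSMR compounds (23 nl, pin-transferred) preincubated 10 min at room temperature with a 500nM (2x) first reagent, then RGS4 at 900nM (2x) plus Transcreener GDP mix added; fluorescence polarization (620/688 nm) read before and after 90 min at 30 °C.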
# Eya2 inh: blocks the phosphatase activity of human Eya2; Potency, µM (top dose mostly 76.9 µM), usual class: inhibitors; hit rate 0.006% among 330,000; recombinant Eya2, OMFP fluorescence dephosphorylation (OMFP is methylfluorescein phosphate); AID 488837; O00167
#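 Eya2 protein (added as 0.2 uM solution) was preincubated with compound for 10 min at ambient temperature in 50 mM HEPES pH 7.5, 50 mM NaCl, 5 uM MgCl2, 0.05% BSA, 1 mM DTT. OMFP (added at 50 uM) then reacted 10 min; fluorescence read at 485/525 nm.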
# USP2a inh: USP2a (human) protease inhibition. hit rate 0.01% among 330,000. USP2 core, Ub-CHOP2 coupled fluorogenic reporter, 485/531. AID 463254. O75604. Potency, µM (highest dose often 38.3 µM), usual class: inhibitors
#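 USP2 core (10nM final) preincubated 30min RT with compound in 20mM Tris-HCl pH 8.0, 2mM CaCl2, 2mM beta-mercaptoethanol, 0.05% CHAPS; 25nM Ub-CHOP2 plus 25nM reporter substrate added, fluorescence (Ex485/Em531) read after 60min.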
# rTrxR1 inhibitor: blocks rat thioredoxin reductase 1. O89049. recombinant rTrxR1, NADPH fluorescence consumption, selenite substrate. Potency, µM (highest dose often 114 µM), hits mostly inhibitors. hit rate 1% among 390,000. AID 588453; further: nearly all actives have a fitted effect of over 65% in size
#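 Rat TrxR1 (90 nM in the dispensed reagent) was pre-reduced with 400 uM NADPH for 5 min at room temperature, then incubated with compound for 15 min. After 400 uM selenite was added, NADPH fluorescence (Ex 340/Em 450 nm) was followed for 8 min.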
# A number is an active result; i = inactive; ? = inconclusive; nt = no result shown; [ ] = remark or other dose. The call rests on the fitted dose curve; in most records, active means well fitted curve in the direction sought with a large enough effect; inconclusive means small, poorly fitted or top-dose-only effect, or another doubt; inactive means no such curve, though single readings can be large; an effect the other way counts as inactive or inconclusive.
SMILES,TrxR1 substrate,GALK inhibitor,RGS4 inh,Eya2 inh,USP2a inh,rTrxR1 inhibitor
CNc1ccc(Br)cc(C(=O)/C=C/c2cccc(OC)c2)c1=O,i,i,?,i,i,13µM
CCc1nnc(NS(=O)(=O)c2ccc(NC(=S)NC(=O)/C=C/c3ccc(F)cc3)cc2)s1,i,i,?,i,i,50.1µM
O=C(CN1CCN(c2ccc(F)cc2)CC1)c1ccc2c(c1)OCO2,i,i,i,i,i,25µM
O=C(Nc1ccc2nc(-c3ccc(Br)o3)[nH]c2c1)c1cccs1,i,i,i,i,i,16µM
CCOC(=O)C1CCCN(C(=O)c2ccc(-c3ccc([N+](=O)[O-])cc3)o2)C1 (stereo not drawn),i,nt,?,i,i,10µM
COCC(C)NC(=O)CCS(=O)(=O)c1nc(-c2ccc(OC)cc2)cc(C(F)(F)F)n1 (stereo not drawn),i,i,i,i,i,56.2µM
Cc1nnc(SCC2=C(C(=O)O)N3C(=O)C(NC(=O)Cn4ncc(Cl)c4C)C3SC2)s1 (stereo not drawn),i,i,i,i,i,22µM
COC(=O)c1ccc(Cl)cc1NC(=O)/C=C/c1ccc(C)o1,i,i,i,i,i,i
CC(C)(C)c1ccc(O)c(O)c1,i,nt,i,i,i,22µM
CSCCC1C(C#N)=C(N)Oc2n[nH]c(-c3cccs3)c21 (stereo not drawn),i,i,i,i,i,10µM
Cc1cc(C)n(-c2nc(NC(C)C)nc(NC(C)(C)C)n2)n1,i[0.0914 µM],nt,i,nt,nt,i[0.0914 µM]
Cc1ccc(CNC(=O)CCC2CCCN(C(=O)c3ccc4c(c3)OCO4)C2)o1 (stereo not drawn),i,i,i,i,i,70.8µM
Cc1ccc(CNC(=O)CC(C)S(=O)(=O)c2ccc3c(c2)NC(=O)CS3)o1 (stereo not drawn),i,i,i,i,i,16µM
CC(C)N1C(=O)S/C(=C\c2ccc(-c3ccc(Cl)c(C(=O)O)c3)o2)C1=O,i,i,i,i,i,i
CC1=CC(=O)C(C(C)C)=C/C1=N\OC(=O)c1cccc2nc(C)oc12,i,i,i,i,i,i
CCCCCCNc1ccc(/C=C/c2ccnc3ccccc23)cc1,i,nt,nt,nt,nt,i[0.0914 µM]
CC[C@@H](C)[C@H](NC(=O)OCc1ccccc1)c1nnc([C@@H](NC(=O)OCc2ccccc2)[C@@H](C)CC)o1,i,i,i,i,i,i
Cc1ccc(-c2nnc(N3CCN(C(=O)c4ccco4)CC3)c3ccccc23)cc1,i,i,i,i,i,56µM
O=S(=O)(c1ccc2c(c1)CCCC2)N1CCN(c2nc(-c3ccccc3)nc3ccccc23)CC1,i,nt,i,nt,nt,i
COc1[nH]c(/N=C/c2ccco2)c(C#N)c1C#N,i,nt,i,nt,nt,?
COc1cc2c(NC3CCN(C)CC3)nc(N3CCCCC3)nc2cc1OCCOCCN1CCCC1,i,nt,nt,nt,nt,i
Cc1cc(N2C(=O)C=CC2=O)c([N+](=O)[O-])cc1C,i,i,?,i,i,2.82µM
O=c1[nH]c(=S)c2[nH]cnc2[nH]1,i,nt,i,nt,nt,i
CSc1ccc(CNC(=O)C2CCCN(S(=O)(=O)N(C)c3ccc(F)cc3)C2)cc1 (stereo not drawn),i,nt,i,nt,nt,i
Cc1cccc(N(CC(=O)NCCSCc2ccco2)S(=O)(=O)c2ccccc2)c1,i,i,i,i,i,11µM
SMILES,TrxR1 substrate,GALK inhibitor,RGS4 inh,Eya2 inh,USP2a inh,rTrxR1 inhibitor
CCCN1CNc2c(c(=O)[nH]c(=S)n2CCc2c(OC)cccc2OC)C1,i,nt,i,nt,nt,i
CCc1nnc(NS(=O)(=O)c2ccc(NC(=S)NC(=O)c3ccc(OC)c(OC)c3)cc2)s1,i,i,i,i,i,?
Oc1ccc(N=Cc2cc(Br)c(N3CCOCC3)o2)cc1,i,i,i,i,i,32µM
CN=c1nc(-c2ccccc2)n(-c2ccccc2)s1,i,nt,3.8µM,i,i,?
CN[C@H](C)CCC=C(C)C,i,nt,nt,nt,nt,i
CCSC(=O)N1CCN(/[N+]([O-])=N/Oc2ccc([N+](=O)[O-])cc2[N+](=O)[O-])CC1,i,nt,nt,nt,nt,11.2µM
CN(C)c1ccc2ccc3cccc4ccc1c2c34,i,nt,nt,nt,nt,i
CCOC(=O)CCS(=O)(=O)c1nc(-c2ccccc2)cc(C(F)(F)F)n1,i,i,?,i,i,15.8µM

# Assay outcomes deposited in PubChem by National Center for Advancing Translational Sciences (NCATS).
